1 compound from ChEMBL document CHEMBL1961873, “Compounds: GSK PKIS; Assays: Nanosyn kinase panel” (2012) can be followed below.

The target in test [1] is Sphingosine kinase 1 (Homo sapiens) (UniProt Q9NYA1). The following applies: at 1 µM.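 Note: mean SPHK1 inhibition value reported from the GSK PKIS kinase panel screen.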
Test [2] has as its target T1, Sphingosine kinase 2 (Homo sapiens) (UniProt Q9NRA0).
T1 sequence (whole entry): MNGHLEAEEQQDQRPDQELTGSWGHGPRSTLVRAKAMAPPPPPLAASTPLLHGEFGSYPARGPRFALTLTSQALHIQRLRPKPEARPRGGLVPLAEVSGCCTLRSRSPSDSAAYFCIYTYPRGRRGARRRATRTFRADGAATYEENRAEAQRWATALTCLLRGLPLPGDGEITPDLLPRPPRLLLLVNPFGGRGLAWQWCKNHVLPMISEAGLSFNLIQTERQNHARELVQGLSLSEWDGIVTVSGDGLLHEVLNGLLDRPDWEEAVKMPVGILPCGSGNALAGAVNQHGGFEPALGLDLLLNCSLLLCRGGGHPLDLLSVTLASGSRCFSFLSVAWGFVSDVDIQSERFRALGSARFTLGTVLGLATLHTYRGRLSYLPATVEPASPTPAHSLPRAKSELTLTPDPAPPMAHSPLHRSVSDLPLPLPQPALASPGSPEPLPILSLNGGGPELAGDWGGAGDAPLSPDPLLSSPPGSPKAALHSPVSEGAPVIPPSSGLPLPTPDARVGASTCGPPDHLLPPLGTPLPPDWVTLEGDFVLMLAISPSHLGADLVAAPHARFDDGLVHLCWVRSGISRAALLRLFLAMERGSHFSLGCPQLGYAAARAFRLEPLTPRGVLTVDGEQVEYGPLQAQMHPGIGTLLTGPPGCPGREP
The following applies: at 0.1 µM.

The target in test [3] is T1, Sphingosine kinase 2 (Homo sapiens). The note with it: at 1 µM.
Test [4] addresses Casein kinase II subunit alpha (Homo sapiens) (UniProt P68400). The following applies: at 0.1 µM.
For test [5] the target is unchanged. The following applies: at 1 µM.
Test [6] has as its target T2, Inhibitor of nuclear factor kappa-B kinase subunit alpha (Homo sapiens) (UniProt O15111).
T2 sequence (whole entry): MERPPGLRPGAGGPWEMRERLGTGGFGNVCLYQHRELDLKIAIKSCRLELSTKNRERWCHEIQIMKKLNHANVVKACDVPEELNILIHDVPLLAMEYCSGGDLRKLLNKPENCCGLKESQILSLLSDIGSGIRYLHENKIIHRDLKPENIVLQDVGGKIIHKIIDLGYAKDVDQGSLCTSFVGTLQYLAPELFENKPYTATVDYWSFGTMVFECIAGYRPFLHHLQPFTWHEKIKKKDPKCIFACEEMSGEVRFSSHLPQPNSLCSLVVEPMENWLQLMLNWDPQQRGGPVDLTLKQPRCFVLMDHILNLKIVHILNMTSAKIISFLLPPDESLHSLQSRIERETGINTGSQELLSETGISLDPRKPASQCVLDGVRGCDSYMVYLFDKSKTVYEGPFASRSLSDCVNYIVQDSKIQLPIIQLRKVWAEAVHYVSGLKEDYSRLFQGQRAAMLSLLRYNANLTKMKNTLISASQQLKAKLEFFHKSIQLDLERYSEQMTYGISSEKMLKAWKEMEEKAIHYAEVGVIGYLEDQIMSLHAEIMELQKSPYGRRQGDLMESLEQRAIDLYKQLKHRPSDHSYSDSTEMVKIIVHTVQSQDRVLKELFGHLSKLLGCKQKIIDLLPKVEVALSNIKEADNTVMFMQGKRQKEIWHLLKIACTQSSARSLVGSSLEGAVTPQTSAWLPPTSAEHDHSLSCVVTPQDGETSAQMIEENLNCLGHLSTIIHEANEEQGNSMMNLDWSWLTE
The following applies: at 0.1 µM.

Test [7] concerns the target T2, Inhibitor of nuclear factor kappa-B kinase subunit alpha (Homo sapiens). The following applies: at 1 µM.
Test [8] addresses T3, Inhibitor of nuclear factor kappa-B kinase subunit beta (Homo sapiens) (UniProt O14920).
T3 sequence (whole entry): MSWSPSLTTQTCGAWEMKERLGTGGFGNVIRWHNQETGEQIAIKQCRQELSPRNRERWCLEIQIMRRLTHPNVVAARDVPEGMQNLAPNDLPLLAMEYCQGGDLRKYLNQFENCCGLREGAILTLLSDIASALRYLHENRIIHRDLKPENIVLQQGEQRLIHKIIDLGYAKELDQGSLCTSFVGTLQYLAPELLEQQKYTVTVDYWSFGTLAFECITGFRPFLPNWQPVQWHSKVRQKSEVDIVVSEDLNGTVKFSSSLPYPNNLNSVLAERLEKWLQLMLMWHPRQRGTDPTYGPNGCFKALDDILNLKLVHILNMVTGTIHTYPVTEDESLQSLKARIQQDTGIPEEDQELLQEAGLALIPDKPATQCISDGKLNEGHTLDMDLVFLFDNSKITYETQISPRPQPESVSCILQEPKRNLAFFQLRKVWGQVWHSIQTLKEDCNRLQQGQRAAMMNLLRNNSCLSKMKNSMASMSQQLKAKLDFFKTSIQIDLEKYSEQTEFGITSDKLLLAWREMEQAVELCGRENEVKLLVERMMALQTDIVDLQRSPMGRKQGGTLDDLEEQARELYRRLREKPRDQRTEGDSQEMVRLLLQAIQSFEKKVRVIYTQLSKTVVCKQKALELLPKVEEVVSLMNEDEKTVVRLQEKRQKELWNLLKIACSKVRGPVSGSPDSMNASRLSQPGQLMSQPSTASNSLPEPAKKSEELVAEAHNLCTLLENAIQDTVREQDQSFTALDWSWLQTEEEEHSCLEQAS
The following applies: at 0.1 µM.

The target of test [9] is T3, Inhibitor of nuclear factor kappa-B kinase subunit beta (Homo sapiens). The note with it: at 1 µM.
In test [10] the target is T4, Inhibitor of nuclear factor kappa-B kinase subunit epsilon (Homo sapiens) (UniProt Q14164).
T4 sequence (whole entry): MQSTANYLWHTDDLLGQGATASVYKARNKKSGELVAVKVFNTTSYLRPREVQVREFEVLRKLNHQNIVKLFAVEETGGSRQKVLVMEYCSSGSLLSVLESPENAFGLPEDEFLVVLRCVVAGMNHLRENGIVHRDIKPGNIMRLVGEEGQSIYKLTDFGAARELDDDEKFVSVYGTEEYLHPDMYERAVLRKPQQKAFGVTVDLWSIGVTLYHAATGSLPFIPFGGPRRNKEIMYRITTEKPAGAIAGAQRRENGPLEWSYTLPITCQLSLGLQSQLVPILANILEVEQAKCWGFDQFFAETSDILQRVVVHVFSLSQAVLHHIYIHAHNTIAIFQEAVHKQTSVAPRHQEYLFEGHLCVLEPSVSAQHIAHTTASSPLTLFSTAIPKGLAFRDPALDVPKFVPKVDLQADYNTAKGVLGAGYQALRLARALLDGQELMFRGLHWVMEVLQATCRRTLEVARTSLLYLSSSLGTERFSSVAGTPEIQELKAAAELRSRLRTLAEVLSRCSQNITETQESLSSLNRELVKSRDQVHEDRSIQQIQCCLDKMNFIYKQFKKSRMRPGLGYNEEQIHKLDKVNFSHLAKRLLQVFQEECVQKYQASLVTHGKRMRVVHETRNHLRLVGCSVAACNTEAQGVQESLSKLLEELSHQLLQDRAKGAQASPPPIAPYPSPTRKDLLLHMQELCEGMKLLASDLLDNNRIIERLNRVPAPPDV
The note with it: at 0.1 µM.

The target in test [11] is T4, Inhibitor of nuclear factor kappa-B kinase subunit epsilon (Homo sapiens). The note with it: at 1 µM.
The target of test [12] is T5, Serine/threonine-protein kinase Nek1 (Homo sapiens) (UniProt Q96PY6).
T5 sequence (whole entry): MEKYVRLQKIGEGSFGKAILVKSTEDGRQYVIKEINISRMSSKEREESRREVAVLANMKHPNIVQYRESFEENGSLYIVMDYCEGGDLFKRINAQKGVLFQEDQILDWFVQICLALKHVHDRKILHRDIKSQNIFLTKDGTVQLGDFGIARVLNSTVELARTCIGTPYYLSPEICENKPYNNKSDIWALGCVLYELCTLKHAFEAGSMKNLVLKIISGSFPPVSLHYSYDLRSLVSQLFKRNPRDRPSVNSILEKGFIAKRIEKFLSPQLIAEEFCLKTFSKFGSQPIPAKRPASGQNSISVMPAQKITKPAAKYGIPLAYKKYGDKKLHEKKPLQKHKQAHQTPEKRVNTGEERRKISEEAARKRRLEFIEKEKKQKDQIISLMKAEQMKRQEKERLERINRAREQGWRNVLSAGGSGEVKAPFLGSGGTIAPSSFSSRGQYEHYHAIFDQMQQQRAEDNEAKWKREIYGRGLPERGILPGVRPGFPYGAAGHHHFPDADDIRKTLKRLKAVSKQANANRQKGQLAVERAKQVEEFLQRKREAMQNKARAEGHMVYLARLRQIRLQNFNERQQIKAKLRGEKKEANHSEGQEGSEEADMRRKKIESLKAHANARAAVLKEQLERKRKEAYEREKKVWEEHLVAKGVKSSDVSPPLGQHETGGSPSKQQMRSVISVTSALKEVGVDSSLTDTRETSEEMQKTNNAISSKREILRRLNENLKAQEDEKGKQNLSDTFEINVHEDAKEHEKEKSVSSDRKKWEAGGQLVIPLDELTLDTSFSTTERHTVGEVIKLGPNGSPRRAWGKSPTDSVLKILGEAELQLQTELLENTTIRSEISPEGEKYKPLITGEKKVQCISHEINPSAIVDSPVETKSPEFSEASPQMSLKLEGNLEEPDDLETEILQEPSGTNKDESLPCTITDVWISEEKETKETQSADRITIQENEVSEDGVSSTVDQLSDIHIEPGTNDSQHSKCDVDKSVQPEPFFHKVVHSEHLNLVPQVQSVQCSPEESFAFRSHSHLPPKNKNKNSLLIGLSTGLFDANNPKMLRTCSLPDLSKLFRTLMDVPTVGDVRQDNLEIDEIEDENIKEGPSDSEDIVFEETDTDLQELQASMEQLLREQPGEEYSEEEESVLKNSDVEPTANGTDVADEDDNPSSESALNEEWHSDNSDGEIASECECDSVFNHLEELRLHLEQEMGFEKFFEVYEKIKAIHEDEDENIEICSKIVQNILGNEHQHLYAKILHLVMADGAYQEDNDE
The following applies: at 0.1 µM.

The target of test [13] is T5, Serine/threonine-protein kinase Nek1 (Homo sapiens). The note with it: at 1 µM.
Test [14] has as its target T6, Serine/threonine-protein kinase Nek2 (Homo sapiens) (UniProt P51955).
T6 sequence (whole entry): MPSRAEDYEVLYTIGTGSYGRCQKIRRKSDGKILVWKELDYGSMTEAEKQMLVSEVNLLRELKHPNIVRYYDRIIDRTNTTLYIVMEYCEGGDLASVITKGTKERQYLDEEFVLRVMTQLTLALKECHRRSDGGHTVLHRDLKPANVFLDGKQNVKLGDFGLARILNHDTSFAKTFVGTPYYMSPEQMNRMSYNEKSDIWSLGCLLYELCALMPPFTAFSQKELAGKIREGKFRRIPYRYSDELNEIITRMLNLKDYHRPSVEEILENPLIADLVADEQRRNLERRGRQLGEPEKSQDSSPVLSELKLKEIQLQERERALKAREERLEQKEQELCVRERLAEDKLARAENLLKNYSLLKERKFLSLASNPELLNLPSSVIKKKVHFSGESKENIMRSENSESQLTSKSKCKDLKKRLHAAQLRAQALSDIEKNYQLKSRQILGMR
The following applies: at 0.1 µM.

Test [15] concerns the target T6, Serine/threonine-protein kinase Nek2 (Homo sapiens). The note with it: at 1 µM.
Test [16] addresses Serine/threonine-protein kinase Nek6 (Homo sapiens) (UniProt Q9HC98). The following applies: at 0.1 µM.
Test [17] shares this target. The note with it: at 1 µM.
For test [18], the target named is Serine/threonine-protein kinase Nek7 (Homo sapiens) (UniProt Q8TDX7). The note with it: at 0.1 µM.
Sequence of Serine/threonine-protein kinase Nek7 (Homo sapiens) (Q8TDX7 whole entry, looked up): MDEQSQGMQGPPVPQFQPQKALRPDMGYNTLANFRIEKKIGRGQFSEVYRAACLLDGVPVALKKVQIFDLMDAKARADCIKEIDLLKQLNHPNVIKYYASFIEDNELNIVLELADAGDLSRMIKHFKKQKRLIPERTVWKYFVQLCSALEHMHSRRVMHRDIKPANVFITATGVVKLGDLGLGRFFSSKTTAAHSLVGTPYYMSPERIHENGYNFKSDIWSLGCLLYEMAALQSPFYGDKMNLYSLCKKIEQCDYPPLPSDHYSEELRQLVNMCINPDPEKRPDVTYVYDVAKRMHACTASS
The target is the same in test [19]. The following applies: at 1 µM.
The target in test [20] is T7, Serine/threonine-protein kinase Nek9 (Homo sapiens) (UniProt Q8TD19).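 Note: reported value is the mean percent inhibition of NEK9.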
T7 sequence (whole entry): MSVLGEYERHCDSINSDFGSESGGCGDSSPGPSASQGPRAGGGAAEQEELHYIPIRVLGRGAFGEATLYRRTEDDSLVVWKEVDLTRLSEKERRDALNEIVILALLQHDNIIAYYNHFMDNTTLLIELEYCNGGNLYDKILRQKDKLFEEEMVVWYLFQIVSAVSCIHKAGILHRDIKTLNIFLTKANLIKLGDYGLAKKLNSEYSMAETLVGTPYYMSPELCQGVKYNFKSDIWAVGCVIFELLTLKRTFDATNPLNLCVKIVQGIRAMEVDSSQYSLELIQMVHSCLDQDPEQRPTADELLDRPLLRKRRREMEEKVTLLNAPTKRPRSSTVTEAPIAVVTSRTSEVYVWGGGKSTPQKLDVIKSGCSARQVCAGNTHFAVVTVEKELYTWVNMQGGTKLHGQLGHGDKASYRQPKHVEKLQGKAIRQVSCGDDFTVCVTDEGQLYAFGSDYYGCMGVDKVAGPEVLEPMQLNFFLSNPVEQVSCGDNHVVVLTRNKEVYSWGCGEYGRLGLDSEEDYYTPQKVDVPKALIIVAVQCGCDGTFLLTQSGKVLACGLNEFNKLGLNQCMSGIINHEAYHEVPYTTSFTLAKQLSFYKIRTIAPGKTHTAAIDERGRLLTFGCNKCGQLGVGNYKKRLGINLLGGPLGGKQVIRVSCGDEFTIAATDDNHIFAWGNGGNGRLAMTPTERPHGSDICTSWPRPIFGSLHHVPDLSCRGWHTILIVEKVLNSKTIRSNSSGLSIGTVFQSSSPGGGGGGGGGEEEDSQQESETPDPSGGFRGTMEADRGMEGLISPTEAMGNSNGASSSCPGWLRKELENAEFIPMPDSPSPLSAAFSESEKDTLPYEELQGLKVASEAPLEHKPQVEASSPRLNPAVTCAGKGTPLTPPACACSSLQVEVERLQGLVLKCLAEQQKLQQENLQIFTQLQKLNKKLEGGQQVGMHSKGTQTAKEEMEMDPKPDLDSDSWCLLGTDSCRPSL
The note with it: at 0.1 µM.

Sequence of Serine/threonine-protein kinase Nek6 (Homo sapiens) (Q9HC98 whole entry): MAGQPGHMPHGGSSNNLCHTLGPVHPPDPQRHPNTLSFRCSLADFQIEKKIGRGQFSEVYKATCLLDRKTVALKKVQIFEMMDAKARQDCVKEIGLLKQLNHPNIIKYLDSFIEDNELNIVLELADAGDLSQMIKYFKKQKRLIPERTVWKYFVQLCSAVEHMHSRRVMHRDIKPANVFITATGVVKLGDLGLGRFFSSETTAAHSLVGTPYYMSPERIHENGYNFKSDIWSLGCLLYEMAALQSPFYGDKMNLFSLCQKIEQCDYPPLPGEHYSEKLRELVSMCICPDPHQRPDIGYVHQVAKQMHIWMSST
Sequence of Casein kinase II subunit alpha (Homo sapiens) (P68400 whole entry, looked up): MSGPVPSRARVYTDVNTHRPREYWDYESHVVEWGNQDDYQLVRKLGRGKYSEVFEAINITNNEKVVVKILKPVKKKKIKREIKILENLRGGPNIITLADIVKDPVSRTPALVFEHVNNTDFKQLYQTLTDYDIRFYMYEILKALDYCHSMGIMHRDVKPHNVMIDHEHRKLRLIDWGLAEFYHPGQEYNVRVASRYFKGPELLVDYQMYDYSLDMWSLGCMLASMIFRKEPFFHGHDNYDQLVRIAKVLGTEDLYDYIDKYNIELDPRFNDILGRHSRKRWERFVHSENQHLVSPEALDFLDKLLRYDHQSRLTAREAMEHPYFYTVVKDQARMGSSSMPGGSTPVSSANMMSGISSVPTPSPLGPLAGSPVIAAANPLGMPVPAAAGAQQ
Sequence of Sphingosine kinase 1 (Homo sapiens) (Q9NYA1 whole entry): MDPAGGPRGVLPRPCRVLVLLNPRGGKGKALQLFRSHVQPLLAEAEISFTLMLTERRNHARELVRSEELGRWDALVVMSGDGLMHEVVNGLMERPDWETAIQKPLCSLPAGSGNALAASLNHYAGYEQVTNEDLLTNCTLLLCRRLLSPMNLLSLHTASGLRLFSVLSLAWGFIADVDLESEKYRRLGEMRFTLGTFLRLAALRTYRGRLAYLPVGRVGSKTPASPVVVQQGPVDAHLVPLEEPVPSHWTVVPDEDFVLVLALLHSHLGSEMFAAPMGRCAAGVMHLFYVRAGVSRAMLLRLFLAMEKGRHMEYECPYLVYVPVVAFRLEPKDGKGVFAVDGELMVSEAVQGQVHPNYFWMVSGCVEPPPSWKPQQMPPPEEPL

Broadly, the inhibition is the change of the read-out against control, counted positive when it falls. In the case of `COC(=O)Nc1nc2ccc(Oc3ccc(NC(=O)Nc4cccc(Cl)c4)cc3)cc2[nH]1`, the inhibition in test [1] was -0.57%; in [2] it was 0%; in test [3], 0%; in test [4], 4.68%; in test [5], 1.84%; in [6], -0.79%. The inhibition is 6.02% in [7]; -0.04% in test [8]; 1.06% in test [9]; 4.59% in test [10]; 1.25% in test [11]; 0.97% in [12]. In addition, the inhibition is 0.11% in test [13]; 0.46% in test [14]; 0.04% in test [15]; 2.21% in test [16]; -0.77% in test [17]; 1.46% in [18]. The inhibition was 1.97% in test [19] and 5.35% in [20].
